Experimental data taken from PubChem BioAssay AID1159580 (chemical genetic matrix, 2015).
The whole screen tested about 5,500 compounds, of which about 2,000 (36%) were called active. Another 18% or so got no clear call; they are omitted. No stated cut-off is given here; in the data, active means normalized growth mostly below about 0.91 (no sharp cut-off); inconclusive means no clear call, values can overlap the other calls; inactive means mostly above about 0.92. Some of the results follow.

Assay: chemical genetic growth profiling, strain panel (AID 1159580);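 further: tested at 20 µM; growth read once vehicle control cultures reached saturation at 30 °C; 1 = growth at the plate median or of vehicle wells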
Settings: S. cerevisiae deletion strains, growth OD
[1] = locus YER002W, strain NOP16, stronger effect = lower value
[2] = locus YNL175C, strain NOP13, stronger effect = lower value
[3] = locus YNL197C, strain WHI3, stronger effect = lower value
[4] = locus YNL224C, strain SQS1, stronger effect = lower value
[5] = locus YOR083W, strain WHI5 (second series), stronger effect = lower value

Measured: normalized growth

NS(=O)(=O)c1cccc2c1c([N+](=O)[O-])cc1nc(O)c(O)nc12
inactive: locus YAL013W, strain DEP1, stronger effect = lower value 1 | locus YAL040C, strain CLN3, stronger effect = lower value 1.08 | locus YCL061C, strain MRC1 (second series), stronger effect = lower value 0.998 | locus YDR363W, strain ESC2, stronger effect = lower value 1.01 | [1] 0.999 | locus YGR078C, strain PAC10, stronger effect = lower value 0.995 | locus YMR307W, strain GAS1, stronger effect = lower value 0.997 | [2] 0.989 | [3] 1.01 | [4] 1 | locus YNL322C, strain KRE1, stronger effect = lower value 0.998 | [5] 1.01 | locus YPL055C, strain LGE1, stronger effect = lower value 1

O=[N+]([O-])c1cccc2c(Br)[nH]nc12
active: locus YNL248C, strain rpa49, stronger effect = lower value 0.871 | locus YOR083W, strain WHI5, stronger effect = lower value 0.881 | locus YOR106W, strain vam3, stronger effect = lower value 0.863 | locus YPL051W, strain arl3, stronger effect = lower value 0.899 | locus YPL078C, strain atp4, stronger effect = lower value 0.874
inactive: locus YAL021C, strain ccr4, stronger effect = lower value 0.955 | locus YAL026C, strain drs2, stronger effect = lower value 0.993 | locus YAL030W, strain snc1, stronger effect = lower value 0.984 | locus YBL061C, strain skt5, stronger effect = lower value 0.982 | locus YBR009C, strain hhf1, stronger effect = lower value 1.01 | locus YBR023C, strain chs3, stronger effect = lower value 0.992 | locus YBR171W, strain sec66, stronger effect = lower value 0.972 | locus YBR231C, strain swc5, stronger effect = lower value 0.997 | locus YBR279W, strain paf1, stronger effect = lower value 0.992 | locus YCL011C, strain gbp2, stronger effect = lower value 0.976 | locus YCL016C, strain dcc1, stronger effect = lower value 0.996 | locus YCL061C, strain MRC1, stronger effect = lower value 0.983 | locus YCL069W, strain vba3, stronger effect = lower value 0.972 | locus YCR088W, strain abp1, stronger effect = lower value 0.986 | locus YDL005C, strain med2, stronger effect = lower value 0.977 | locus YDL040C, strain nat1, stronger effect = lower value 0.99 | locus YDR001C, strain nth1, stronger effect = lower value 0.984 | locus YDR069C, strain doa4, stronger effect = lower value 0.965 | locus YDR137W, strain rgp1, stronger effect = lower value 0.942 | locus YDR150W, strain NUM1, stronger effect = lower value 0.961 | locus YDR159W, strain sac3, stronger effect = lower value 1.07 | locus YDR195W, strain ref2 1.09 | locus YDR297W, strain sur2, stronger effect = lower value 0.977 | locus YDR334W, strain swr1, stronger effect = lower value 0.956 | locus YDR335W, strain msn5, stronger effect = lower value 0.975 | locus YDR392W, strain spt3, stronger effect = lower value 0.852 | locus YEL003W, strain gim4, stronger effect = lower value 0.978 | locus YEL037C, strain rad23, stronger effect = lower value 0.99 | locus YEL061C, strain CIN8 (second series), stronger effect = lower value 0.987 | [1] 0.975 | locus YER015W, strain faa2, stronger effect = lower value 0.973 | locus YER016W, strain bim1, stronger effect = lower value 0.998 | locus YER111C, strain swi4, stronger effect = lower value 0.998 | locus YER155C, strain BEM2 (second series), stronger effect = lower value 0.948 | locus YFR010W, strain ubp6, stronger effect = lower value 0.972 | locus YGL167C, strain pmr1, stronger effect = lower value 0.99 | locus YGL173C, strain kem1, stronger effect = lower value 0.983 | locus YGL227W, strain vid30, stronger effect = lower value 0.993 | locus YGL240W, strain doc1, stronger effect = lower value 0.996 | locus YGL253W, strain hxk2, stronger effect = lower value 0.988 | locus YHR013C, strain ard1, stronger effect = lower value 1.03 | locus YHR027C, strain rpn1, stronger effect = lower value 0.974 | locus YHR030C, strain SLT2, stronger effect = lower value 0.933 | locus YHR079C, strain IRE1, stronger effect = lower value 0.937 | locus YHR142W, strain chs7, stronger effect = lower value 0.901 | locus YJL092W, strain hpr5, stronger effect = lower value 0.969 | locus YJL095W, strain BCK1 (second series), stronger effect = lower value 0.977 | locus YJL095W, strain BCK1, stronger effect = lower value 0.911 | locus YJL115W, strain asf1, stronger effect = lower value 0.985 | locus YJL129C, strain trk1, stronger effect = lower value 0.988 | locus YJL154C, strain vps35, stronger effect = lower value 0.983 | locus YJL164C, strain tpk1, stronger effect = lower value 0.932 | locus YJL166W, strain qcr8, stronger effect = lower value 0.952 | locus YJL187C, strain SWE1, stronger effect = lower value 0.98 | locus YJR066W, strain TOR1, stronger effect = lower value 0.882 | locus YKL160W, strain elf1, stronger effect = lower value 0.916 | locus YKR026C, strain gcn3, stronger effect = lower value 0.988 | locus YKR091W, strain srl3, stronger effect = lower value 0.976 | locus YLL001W, strain dnm1, stronger effect = lower value 0.977 | locus YLL026W, stronger effect = lower value 0.98 | locus YLL041C, strain sdh2, stronger effect = lower value 0.976 | locus YLR027C, strain aat2, stronger effect = lower value 0.972 | locus YLR113W, strain HOG1, stronger effect = lower value 1.04 | locus YLR221C, strain rsa3, stronger effect = lower value 0.937 | locus YLR258W, strain gsy2, stronger effect = lower value 0.994 | locus YLR262C, strain YPT6 (second series), stronger effect = lower value 0.986 | locus YLR320W, strain mms22, stronger effect = lower value 0.99 | locus YLR342W, strain FKS1, stronger effect = lower value 0.987 | locus YLR357W, strain rsc2, stronger effect = lower value 1.02 | locus YLR370C, strain arc18, stronger effect = lower value 0.986 | locus YLR384C, strain iki3, stronger effect = lower value 0.987 | locus YML120C, strain ndi1, stronger effect = lower value 0.94 | locus YMR058W, strain fet3, stronger effect = lower value 0.942 | locus YMR125W, strain sto1, stronger effect = lower value 1.01 | locus YMR129W, stronger effect = lower value 0.99 | locus YMR205C, strain PFK2, stronger effect = lower value 1.05 | locus YMR231W, strain pep5, stronger effect = lower value 0.994 | locus YNL071W, strain lat1, stronger effect = lower value 0.982 | [2] 0.972 | locus YNL183C, strain NPR1, stronger effect = lower value 0.873 | [3] 1.01 | locus YNL209W, strain ssb2, stronger effect = lower value 0.973 | [4] 0.982 | locus YNL322C, strain KRE1 (second series), stronger effect = lower value 0.994 | locus YNR049C, strain mso1, stronger effect = lower value 0.977 | locus YOR001W, strain rrp6, stronger effect = lower value 0.928 | locus YOR070C, strain gyp1, stronger effect = lower value 0.984 | locus YOR080W, strain dia2, stronger effect = lower value 0.987 | [5] 0.991 | locus YOR231W, strain MKK1, stronger effect = lower value 0.929 | locus YOR265W, strain rbl2, stronger effect = lower value 0.982 | locus YOR270C, strain vph1, stronger effect = lower value 0.804 | locus YOR290C, strain snf2, stronger effect = lower value 0.919 | locus YPL106C, strain sse1, stronger effect = lower value 0.979 | locus YPL240C, strain hsp82, stronger effect = lower value 0.979 | locus YPL256C, strain CLN2, stronger effect = lower value 0.97
